Assay results taken from PMC10163288.
Not all results are given here. How many sequences the whole screen found active is unknown.

B1: il10ra_site1_sap_28_mot_HHH_b2_01776_000000118_0001_38_52_H_._HHH_b1_02755_0001_0000100001_0000001_0_0001_af2pred_0001 (protein)
chain: SSSSDEELLEHLLRALKQVVELGDEERAKLTIKFIKRLAELHNDEEVEKRLRELEELVEELSSSS
B2: il10ra_site1_normal_mot_HHH_b1_02809_af2_000000277_0001_40_57_H_._HHH_b1_00768_af2_0001_0000200008_0000001_0 (protein)
chain: SSSSSSDANETAARLIRAAYRGDEELFEELREELEELIERYGDPRLRLALQFAEALFRELSSSSS
B3: il10ra_site1_sap_22_mot_HHH_b1_00169_000000276_0001_1_18_H_._HHH_b1_00842_0001_0000200007_0000001_0_0001 (protein)
chain: SSSSDEEREELYEILEEVIKLASEGDEEEFEELVREAEELAKELGNWVVRHVLELLRRDLSSSSS
B4: il10ra_site1_normal_mot_HHH_b2_01397_000000078_0001_23_39_H_._HHH_b2_08075_0001_0000300026_0000002_0_af2pred_0001 (protein)
chain: SSSSDERVKLTLRFAEALAKHGDRRAVELLLRAARQLAERDGDEELEELIEEVEERVRELLSSSS
B5: il10ra_site1_normal_mot_HHH_b1_05357_000000034_0001_23_39_H_._HHH_b1_03625_af2_0001_0000700020_0000001_0 (protein)
chain: SSSSSDEKEVTHILIQAYAAANHGNPEEAEELLKEAKEIAEEINNERLKLSIEKVEEILRSSSSS
B6: il10ra_site1_sap_13_mot_HHH_b2_00943_af2_000000149_0001_1_17_H_._HHH_b1_02941_af2_0001_0000200003_0000001_0_0001 (protein)
chain: SSSSDVSREAYELSRRAAELHSEGNPEEARELLEEAEELLREAGDRVILHNVEYVLELLNSSSSS
B7: il10ra_site1_sap_14_mot_HHH_eva_0266_af2_000000000_0001_3_18_H_._HHH_b1_03321_0001_0000100001_0000001_0_0001 (protein)
chain: SSSSYEELKKLIERITRALREGNREEAQELIERVEELAEERNDWSARFVARVLQEALEANSSSSS
B8: il10ra_site1_normal_mot_HHH_b2_00475_000000107_0001_44_57_H_._HHH_b2_03520_0001_0000600038_0000001_0 (protein)
chain: SSSSDEEEVSHLLFRALELLFRGDKEEAEELVEEAKEIAEESNDPELQRYVEIAEHFVKAHSSSS
B9: il10ra_site1_normal_mot_HHH_b2_08186_000000021_0001_43_56_H_._HHH_b1_00125_0001_0000100002_0000001_0 (protein)
chain: SSSSSSDLEEEIEELLEELKQISDPERFAEVARRVLRLIYELGDEELLQELWEILKRLSSSSSSS
B10: il10ra_site1_normal_mot_HHH_b1_05670_000000169_0001_1_19_H_._HHH_b2_02857_0001_0000400035_0000001_1 (protein)
chain: SSSSDEDYRRAKELIELIVELLREGNPEEAKKVLEELRELAEENNNPVLEWSVRLLEEDINSSSS
B11: il10ra_site1_sap_27_mot_HHH_b1_05870_000000031_0001_1_20_H_._HHH_b2_06019_af2_0001_0000100004_0000001_0_0001 (protein)
chain: SSSSSDIEELLREAEELAEEGDPEEAARLLLEALKLIYERQDKELLQELWEVVRRVAEISSSSSS
B12: il10ra_site1_sap_19_mot_HHH_b2_03220_af2_000000223_0001_23_40_H_._HHH_b1_07213_0001_0000100001_0000001_0_0001 (protein)
chain: SSSSDEEQEELLRLLRKLVELLLRGDKEEAERLARELLELAEELNDEKVVHVVEDLEKTVSSSSS
B13: il10ra_site1_sap_24_mot_HHH_b2_00475_000000107_0001_44_57_H_._HHH_b1_04576_0001_0000500027_0000001_0_0001 (protein)
chain: DLLELAFELQRRQGTPPEDVIRALLYLAHAANDPERVELLEEVLKLLEDGDPERAEELLKEASKR
B14: il10ra_site1_sap_20_mot_HHH_b1_07100_000000193_0001_1_18_H_._HHH_b2_05849_0001_0000400035_0000001_0_0001_af2pred_0001 (protein)
chain: SSSSSERLELTIKFIEFLLEQGDPEAAKRLARAAAQIAKKDGDEELLRRIEELLEEAEELLSSSS
B15: il10ra_site1_normal_mot_1cde5897893f3d1588f92be3b001cdf2_0001_af2_000000130_0001_54_65_H_._HHH_b2_05871_0001_0000300015_0000001_1_af2pred_0001 (protein)
chain: SSSSSDEEVEERVEELLERLHHVDPKEAAQLLHEAARLAAELDNPELLELVFEAAEEVISSSSSS
B16: il10ra_site1_sap_30_mot_HHH_b1_02809_af2_000000277_0001_40_57_H_._HHH_b1_05733_0001_0000200016_0000002_0_0001 (protein)
chain: SSSSSEASRRIYELLRRIVELHHEGNPEEARELIEEAKELAEEAGDRVLLWVIEWLERLVNSSSS
B17: il10ra_site1_sap_21_mot_HHH_b1_04771_000000013_0001_40_56_H_._HHH_b1_05247_0001_0000500023_0000001_0_0001 (protein)
chain: SSSSDQEEELVRAAIRLIEQLIKNGNPEAARMILWAAEKLAKEINNPELLEELEELKELLNSSSS
B18: il10ra_site1_normal_mot_a6c796b944619e241e020fd597ddb6da_0001_af2_000000092_0001_15_31_H_._HHH_b2_01778_af2_0001_0000100002_0000002_0_af2pred_0001 (protein)
chain: SSSSSSSEEEQEVHALIFFARISDNEDAAKISLELAKKIAEEINNEELREEIEELEKELSSSSSS
B19: il10ra_site1_normal_mot_HHH_b2_01705_af2_000000069_0001_44_57_H_._HHH_b1_04218_af2_0001_0000400020_0000001_0 (protein)
chain: SSSSSSDSEELLEEAEELLKEIKDPEERTEVYRKFAEELVELGDREAIERLSELFIRASSSSSSS
B20: il10ra_site1_sap_19_mot_HHH_b1_00992_000000182_0001_23_40_H_._HHH_b1_02574_0001_0000200023_0000001_0_0001 (protein)
chain: SSSSDEEEELVRAALRLAEQAYENGDPEAAKRLLWAAEFLAREIGDEELEELVERVEEKISSSSS
B21: il10ra_site1_sap_24_mot_HHH_b1_02665_000000293_0001_1_18_H_._HHH_b2_00244_0001_0000100001_0000001_0_0001_af2pred_0001 (protein)
chain: SSSSDSRELIRLLRRALELLNDGNPEEAEKLLERAQEIAEEANSLNLRVVIEFVLEQVEQHSSSS
B22: il10ra_site1_normal_mot_HHH_b2_08265_af2_000000206_0001_22_38_H_._HHH_b2_05887_0001_0000200025_0000002_0 (protein)
chain: SSSSSDEEEVEELTREIERLLEEGDLEEAARLIQELLRVAYENKDQEAIQLAWELAQLAKSSSSS
B23: il10ra_site1_normal_mot_HHH_b2_08186_000000021_0001_43_56_H_._HHH_b1_08707_0001_0000400035_0000001_0 (protein)
chain: SSSSSDIEELLEEAERLAEEGNPEEALRLLQEALRLIFENQDEELLQELWEVLRLVARLSSSSSS
B24: il10ra_site1_sap_8_mot_HHH_b1_06348_000000162_0001_1_15_H_._HHH_b1_06922_0001_0000100010_0000001_0_0001_af2pred_0001 (protein)
chain: SSSSSEAEKALRWFLRAVEELLKRGNPEAAKLALRDARFAAKFLNDEEIEERLEELEKLLDSSSS
B25: il10ra_site1_sap_18_mot_HHH_b1_04818_af2_000000063_0001_42_55_H_._HHH_b1_04225_af2_0002_0000100001_0000002_0_0001 (protein)
chain: SSSSDETEEVAELMREAVELDHNGDKEEAERVAREALELAEQLNNDVLRIQAEYLEKLIGSSSSS
B26: il10ra_site1_sap_17_mot_HHH_b2_03328_af2_000000127_0001_1_19_H_._HHH_b1_04993_0001_0000100008_0000001_0_0001 (protein)
chain: SSSSSIRERIIRLLYRALRLAAEGNPEEAERLIEEAHELAEELGDPELERYIRILLHFVRSSSSS
B27: il10ra_site1_sap_16_mot_HHH_b2_04251_af2_000000037_0001_42_56_H_._HHH_b1_07004_0001_0000200017_0000001_0_0001 (protein)
chain: SSSSDVRERAARVAIEVLRIAFQQSDPEALRAVWELFRRIIEEGDPELLEELEQLLEELRSSSSS
B28: il10ra_site1_sap_30_mot_HHH_b2_02053_af2_000000006_0001_3_19_H_._HHH_b2_06177_0001_0000100006_0000002_0_0001_af2pred_dldesign_0_af2pred (protein)
chain: SPEIEAIRALLKENLSLACAALAKLLAESGNQEDIALARELARLLFEDPERAKELAEKLLAELAK
B29: il10ra_site1_normal_mot_8756ee2cf497b5429c717dfc0c0bcfd6_0001_000000186_0001_1_13_H_._HHH_b1_07372_0001_0000100003_0000001_1 (protein)
chain: SSSSSEEAREVYELIRRAAELHRNGNPEEAEEVLKEAEELAREANNDVLLFQIEYLLRHIGSSSS
B30: il10ra_site1_sap_16_mot_HHH_b1_00992_000000182_0001_23_40_H_._HHH_b1_02295_af2_0001_0000300017_0000001_0_0001 (protein)
chain: SEQVREIEELLKRNVEQAIAALAHLLAKSGDPELLRLAKELSRLMFQNPEEARKLVEEILEELKK
B31: il10ra_site1_normal_mot_HHH_b2_03220_af2_000000223_0001_23_40_H_._HHH_b1_05042_0001_0000100015_0000001_0 (protein)
chain: SSSSSRELSEEAWELLREILELIYEGDEERAQELLREVEEIAEEANSFALEYTVRILKEQLSSSS
B32: il10ra_site1_sap_22_mot_690a356816548de866c59e88e666ab0a_0001_1_af2_000000025_0001_1_13_H_._HHH_b1_01796_af2_0001_0000400019_0000001_0_0001_af2pred_0001 (protein)
chain: SSSSDIAEADARQAFKLLEIAHEQNDEELLERALELLEYLARLSNDPEAERLLEEAEKLVGSSSS
B33: il10ra_site1_normal_mot_HHH_b1_01082_af2_000000031_0001_3_19_H_._HHH_b1_06064_0001_0000200007_0000001_0 (protein)
chain: SSSSSYEEVKKLIERIVELLRRGDHEEAEKLIRELEELAEELNNPSLRFVVRLLEEVLERLSSSS
B34: il10ra_site1_sap_17_mot_HHH_b1_03763_000000209_0001_22_38_H_._HHH_b1_06016_0001_0000500017_0000001_0_0001 (protein)
chain: SSSSDDDEELLEAALRIAEQALEAGDPESARLILLAAARIAEELGNEELLEEIRRLLEEIRSSSS
B35: il10ra_site1_normal_mot_HHH_b2_04131_000000071_0001_1_16_H_._HHH_b2_02423_af2_0001_0000200002_0000002_0 (protein)
chain: SSSSSSDEELQRLLHELLRLYLKGDPRVEEVAEELRELAEELNNEVARFIVEAVERRLSSSSSSS
B36: il10ra_site1_sap_21_mot_HHH_b1_05126_000000010_0001_38_52_H_._HHH_b2_05985_af2_0001_0000600013_0000001_1_0001 (protein)
chain: SSSSDLEEEIEKLLEELEELIKEGDRERITELALKIVKLIYEAKNAELLRRLWELVKAFYSSSSS
B37: il10ra_site1_normal_mot_HHH_b1_04771_000000013_0001_40_56_H_._HHH_b1_06413_0001_0000200008_0000001_0 (protein)
chain: SSSSDLDERVSRLSQEVFRLALRGNPEEAEKVVEEAIELAEEANNERALRVLRDLEQVLESSSSS

Target: il10ra, Q13651
Sequence (Q13651 whole entry): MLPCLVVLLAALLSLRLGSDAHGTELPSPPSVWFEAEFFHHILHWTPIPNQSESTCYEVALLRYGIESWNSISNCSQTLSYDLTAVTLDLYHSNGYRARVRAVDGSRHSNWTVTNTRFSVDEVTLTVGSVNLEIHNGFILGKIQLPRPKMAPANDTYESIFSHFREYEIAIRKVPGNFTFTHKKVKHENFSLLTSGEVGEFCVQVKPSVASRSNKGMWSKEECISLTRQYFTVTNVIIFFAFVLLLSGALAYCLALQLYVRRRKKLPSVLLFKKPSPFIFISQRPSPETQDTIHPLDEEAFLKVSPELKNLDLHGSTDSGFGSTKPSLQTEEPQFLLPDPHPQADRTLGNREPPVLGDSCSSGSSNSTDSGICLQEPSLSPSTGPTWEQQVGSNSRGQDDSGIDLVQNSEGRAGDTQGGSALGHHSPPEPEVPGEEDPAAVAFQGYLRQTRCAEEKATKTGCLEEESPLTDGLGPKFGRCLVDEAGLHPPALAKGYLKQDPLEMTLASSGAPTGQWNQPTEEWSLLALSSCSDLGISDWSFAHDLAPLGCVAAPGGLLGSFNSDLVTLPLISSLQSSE
Experiment: yeast display titration

Apparent Kd, inactive:
B1 no binding seen
B2 no binding seen
B3 no binding seen
B4 no binding seen
B5 no binding seen
B6 no binding seen
B7 no binding seen
B8 no binding seen
B9 no binding seen
B10 no binding seen
B11 no binding seen
B12 no binding seen
B13 no binding seen
B14 no binding seen
B15 no binding seen
B16 no binding seen
B17 no binding seen
B18 no binding seen
B19 no binding seen
B20 no binding seen
B21 no binding seen
B22 no binding seen
B23 no binding seen
B24 no binding seen
B25 no binding seen
B26 no binding seen
B27 no binding seen
B28 no binding seen
B29 no binding seen
B30 no binding seen
B31 no binding seen
B32 no binding seen
B33 no binding seen
B34 no binding seen
B35 no binding seen
B36 no binding seen
B37 no binding seen
